Sampled rows, rich in hits. Any-hit rate of the full collection: about 7.5%.
FLuc counter: qHTS profiling assay for firefly luciferase inhibitor/activator using purifed enzyme and Km concentrations of substrates (counterscreen for miR-21 project). Potency, µM (top dose mostly 57.5 µM), for inactives: at the highest dose activity change, negative = inhibition, usual class: inhibitors. Luciferin 4-monooxygenase (Photinus pyralis), P08659. purified FLuc, Km substrates, luminescence inhibition. 6.9% of 360,000 active. AID 588342, 2011;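 further: plate controls were vehicle for no effect and reference inhibitor for full effect; nearly all actives have a fitted effect of over 55% in size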
Target sequence (P08659 whole entry, looked up): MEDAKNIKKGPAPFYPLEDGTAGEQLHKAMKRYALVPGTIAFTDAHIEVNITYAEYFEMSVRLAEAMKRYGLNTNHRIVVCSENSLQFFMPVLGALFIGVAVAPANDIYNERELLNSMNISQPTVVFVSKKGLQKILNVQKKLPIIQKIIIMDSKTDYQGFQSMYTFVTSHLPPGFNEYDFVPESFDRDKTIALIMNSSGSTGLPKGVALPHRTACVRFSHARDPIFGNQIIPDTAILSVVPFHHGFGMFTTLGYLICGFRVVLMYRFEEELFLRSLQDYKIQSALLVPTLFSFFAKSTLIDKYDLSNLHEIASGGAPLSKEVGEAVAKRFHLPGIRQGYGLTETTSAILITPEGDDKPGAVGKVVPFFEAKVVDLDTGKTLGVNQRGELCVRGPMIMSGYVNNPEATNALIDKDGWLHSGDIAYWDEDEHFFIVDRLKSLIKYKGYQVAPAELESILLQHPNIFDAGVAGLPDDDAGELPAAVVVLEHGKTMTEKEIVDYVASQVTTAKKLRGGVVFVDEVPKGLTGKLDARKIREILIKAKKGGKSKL
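Purified P. pyralis luciferase, 10 nM final, with Km-level 10 uM D-luciferin and 10 uM ATP in 50 mM Tris acetate pH 7.5, 10 mM Mg acetate, 0.01% Tween-20, 0.05% BSA; 6-point qHTS titration about 60 µM downward; luminescence read.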
ELG1 genotoxic: qHTS screen for small molecules that induce genotoxicity in human embryonic kidney (HEK293T) cells expressing luciferase-tagged ELG1; 1.3% of 330,000 active; Potency, µM (highest dose often 46 µM), without a hit: top-dose activity change, positive = activation, hits mostly activators; HEK293T ELG1-luciferase reporter, luminescence, 16 h; AID 504466, 2011; further: % of control where 0% means no effect; nearly all actives have a fitted effect of over 60% in size
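Cells (2,000/well) expressing the ELG1-luciferase fusion are dosed by pin tool and kept 16 hr at 37 °C, 5% CO2. Signal comes from ONE-Glo luciferase reagent after 30 min at room temperature.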
Rab9 promoter act: qHTS Assay for Rab9 Promoter Activators; Huh7 Rab9 promoter-luciferase reporter, luminescence, 24 h; Potency, µM (doses to about 9.22 µM), for the others: at the highest dose activation, negative = inhibition, usual class: activators; 2.8% of 320,000 active; further: % of control where 0% means no effect; nearly all actives have a fitted effect of over 60% in size
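Luciferase signal after 10 min detection reagent at ambient indicates Rab9 promoter upregulation; stably transfected Huh7 cells were treated 24 h with compound in DMSO at 37 °C, 5% CO2.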
SMN2 splice enh: qHTS Assay for Enhancers of SMN2 Splice Variant Expression; Potency, µM (highest dose often 46.1 µM), inactives show top-dose activity change, positive = activation, actives largely listed as activators; AID 1458, 2008; HEK293 SMN2-luciferase splicing reporter, luminescence, 30-36 h; 2.8% of 210,000 active; further: % of control where 0% means no effect; nearly all actives have a fitted effect of over 55% in size
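HEK293 cells carry an SMN2 minigene-luciferase reporter in which exon 7 inclusion puts luciferase in frame. Cells were seeded at 2000 cells/well, attached for 10-12 hours, then exposed to compounds for 30-36 hours at 37C before ONE-Glo luminescence.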
Luc counter: Counterscreen for Luciferase (Kinase-Glo TM) Inhibition | Kinase-Glo luciferase, ATP luminescence, 8 min | AID 1379, 2008 | Potency, µM (series often up to 38.3 µM), without a hit: at the highest dose activity change, negative = inhibition, most hits filed as inhibitors | 0.28% of 200,000 active; further: on the % scale 0 is the no-effect control and ±100 the full control effect; nearly all actives have a fitted effect of over 60% in size
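Recombinant Kinase-Glo luciferase, 10 uM ATP (linear range), luciferin; imidazole pH 7.2 / KCl / MgCl2 / Tween / BSA buffer; 8 min RT; luminescence.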
NPC1 prom act: qHTS Assay for NPC1 Promoter Activators. Huh7 NPC1 promoter luciferase reporter, 24 h. Potency, µM (doses to about 9.22 µM), for the others: at the top dose activation, most hits filed as activators. 2.4% of 320,000 active. AID 485313, 2010; further: % of control where 0% means no effect; nearly all actives have a fitted effect of over 60% in size
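Stably transfected Huh7 (NPC1 promoter→luciferase), 1500 cells/well in Opti-MEM + 10% FBS, 2 h settle, then compound 24 h at 37 °C. Luminescence after 10 min with Amplite reagent.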
* marks the source's active call; other numbers are inactive results; ? = inconclusive; . = no result given; [ ] = dose if it differs, or a comment. The call rests on the fitted dose curve; in most records, active means well fitted curve in the direction sought with a large enough effect; inconclusive means small, poorly fitted or top-dose-only effect, or another doubt; inactive means no such curve, though single readings can be large; an effect the other way counts as inactive or inconclusive. Potency means the concentration at half of the fitted maximal effect.

SMILES | FLuc counter | ELG1 genotoxic | Rab9 promoter act | SMN2 splice enh | Luc counter | NPC1 prom act
COc1ccc(NC(=S)NNC(=O)c2cccs2)cc1 | -6% | ? | 4µM* | 25% | -2% | 0%
COc1cccc(-c2cc(C(=O)N3CCc4ccccc4C3)[nH]n2)c1 | 11µM* | ? | 22% | . | . | 26%
CCOC(=O)c1sc2ncn(CC(=O)Nc3ccc(OCC)cc3)c(=O)c2c1C | 2% | . | . | -6% | . | .
CCOCCc1nn2c(=O)cc(COC(=O)c3ccccc3NC(=O)CC(C)C)nc2s1 | 1% | . | . | . | . | .
CC1CN(C(=O)Nc2ccc3snnc3c2)c2ccccc21 (stereo not drawn) | 19µM* | ? | 4% | ? | 0% | -1%
NC(=O)COc1cccc2cccnc12 | 2% | 3% | 12% | -1% | -2% | 0%
Cc1cccc(C)c1NC(=O)C(=O)NCC(c1cccnc1)N1CCc2ccccc21 (stereo not drawn) | -7% | . | . | . | . | .
Cn1c(-c2ccccc2)cnc1SCC(=O)N1CCCc2ccccc21 | ? | 1% | 2% | -14%[1.84 µM] | 1% | 3%
CCc1ccc2oc(-c3cc(N)cc(C)c3O)nc2c1 | ? | ? | ? | ? | -6% | 6%
Nc1nc(N2CCN(c3ccccn3)CC2)nc2ccccc12 | 11µM* | ? | 3.5µM* | . | . | ?
Cc1c(O)ccc(/C=N/Nc2ncccc2[N+](=O)[O-])c1O | 1.1µM* | 2.6µM* | 3.2µM* | . | . | 0.56µM*
CCc1ccc(C(=O)c2cn(CC(=O)Nc3ccc(C)c(C)c3)c3ccccc3c2=O)cc1 | -7% | . | . | 5% | . | .
COc1nc(N)nc(NC23CC4CC(CC(C4)C2)C3)n1 | 5.4µM* | ? | 5% | 28% | -3% | 7%
Cc1ccc(NC(=O)C2COc3ccccc3O2)nc1 (stereo not drawn) | 13µM* | 10µM* | 27% | -6% | -6% | 24%
COc1ccc(C(=O)/C=C/c2ccccc2)c(OC)c1 | 4.8µM* | 4% | ? | . | . | ?
O=C1NC(=Nc2cccc(O)c2)S/C1=C\c1cccc([N+](=O)[O-])c1 | -18% | 13% | -2% | . | . | -1%
O=C(Nc1cccc(Cl)c1)N1CCc2ccccc2C1 | 9.5µM* | ? | 3.2µM* | . | . | 2.8µM*
COc1cc(OC)c(NC(=O)c2nn(-c3ccc(C)cc3)c(=O)c3c2c2ccccc2n3C)cc1Cl | 7% | . | . | -7% | . | .
CCN1CCN(Cc2ccc(NC(=O)Nc3cccs3)cc2)CC1 | 4.8µM* | ? | 4µM* | ? | -2% | 1µM*
Cc1ccc(N/N=C/c2c(O)cc(C)oc2=O)cc1 | 13µM* | 7% | 0% | -46% | -3% | 4%
Cc1ccc(/C=C/C(=O)c2ccc([N+](=O)[O-])o2)cc1 | ? | -9% | -38% | . | . | -32%
COc1ccc(/C(C)=N\NC(=O)c2ccc3c(c2)OCO3)cc1OC | ? | 3% | 2% | -8% | -4% | 1%
CCC(=O)Nc1ccc2c(c1)C(=O)N(C)C2=O | 1% | -7% | 18% | 2% | 1% | -3%
O=C(Nc1ccc(NC(=O)C2CC2)nc1)c1cnccn1 | -21% | ? | 14% | ? | -7% | 3%
O=S(=O)(Nc1cc(Sc2ncn[nH]2)c(O)c2ccccc12)c1ccccc1 | 11µM* | -13% | 1% | -113% | -1% | 3%
SMILES | FLuc counter | ELG1 genotoxic | Rab9 promoter act | SMN2 splice enh | Luc counter | NPC1 prom act
COc1ccc(-n2c3c(cc(-c4nc(-c5ccc(Cl)cc5)cs4)c2=O)C(=O)CC(C)(C)C3)cc1 | 0% | . | . | 19% | . | .
Cc1cc(C)n(-c2nc3ccccc3nc2Nc2ccc(Cl)cc2Cl)n1 | -6% | . | . | 0% | . | .
COCCNC(=O)C(c1cccnc1)N(Cc1ccccc1)C(=O)Cn1nnc2ccccc21 (stereo not drawn) | ? | ? | ? | 26% | 4% | 18%
O=C(N/N=C/c1ccccc1C(=O)O)c1cccc(S(=O)(=O)N2CCOCC2)c1 | 12µM* | 1% | 1% | . | . | 1%
COc1cccc(-c2nc(CCl)cs2)c1OC | 17µM* | 11% | 4% | -11% | 6% | 0%
COc1ccccc1CNC(=O)c1ccc2c(c1)nc(C)n2-c1ccccc1OC | 6% | . | . | . | . | .
COc1ccccc1C(=O)Nc1ccc2c(c1)CCCN2C(=O)c1ccccc1 | 9.5µM* | -2% | 4% | . | . | 1%
COc1ccccc1NC(=O)c1cc2ccc(O)cc2o/c1=N\O | 5.4µM* | 3% | -2% | 10% | -7% | 1%
Cc1ccsc1/C=N/Nc1nc2ccccc2[nH]1 | 3.4µM* | ? | 2.5µM* | 11µM* | -13% | 2.5µM*
COc1ccc(C2NC(=O)C(C#N)=C(S)N2c2cccc(C)c2)cc1OC (stereo not drawn) | ? | -2% | -8% | -3% | 0% | -9%
OC1(C(F)(F)F)CC(c2ccc3ccccc3c2)=NO1 (stereo not drawn) | 19µM* | ? | -2% | . | . | 3%
Cc1ccc(-c2noc(C3CCCCC3)n2)cc1 | ? | ? | ? | 22% | 1% | 4µM*
COc1cc(NC(=O)c2cc3ccccc3o2)ccc1NC(=O)c1ccco1 | -2% | -2% | -10% | . | . | -5%
Oc1c(Br)cc(Br)cc1C=Nc1ccc2c(c1)OCCO2 | 24µM* | ? | 4% | 0% | -10% | 1%
CCCc1cc(-c2ccc3c(c2)COc2c4ccccc4nn2-3)on1 | 1.1µM* | ? | 2.8µM* | . | . | 2.8µM*
Clc1ccc(-n2nnc(-c3cccnc3Cl)n2)cn1 | 13µM* | ? | ? | . | . | ?
CN(C(=O)CSc1nnc(NC2CCCCC2)s1)C1CCS(=O)(=O)C1 (stereo not drawn) | 2% | 3% | 3% | 23% | 0% | 0%
CCN(Cc1ccccc1)C(=O)c1nc(-c2cccc(F)c2)n2c1CCCCC2 | -7% | . | . | . | . | .
CCCN1C(=O)c2ccc(C(=O)Nc3ccccc3C(=O)O)cc2C1=O | 3.8µM* | 10% | 22% | . | . | ?
Cc1nc(-c2ccc(C)c(S(=O)(=O)N3CCC(C(=O)NCc4ccc(Cl)cc4)CC3)c2)no1 | -1% | . | . | . | . | .
O=C(CSc1oc(-c2ccco2)nc1S(=O)(=O)c1ccc(Br)cc1)c1ccccc1 | -6% | . | . | -5% | . | .
CCCCCC(=O)Nc1ccc(-c2csc(C)n2)cc1 | 15µM* | 3% | ? | ? | -3% | 20%
CN(C)c1ccc(-c2nn3c(-c4cccnc4)nnc3s2)cc1 | -7% | ? | 0% | -15% | -7% | -4%
